# Most compounds without a hit are left out; they make up all but 3.1% or so of the library.
# UBC13 inh = human UBC13 polyubiquitination inhibition; P61088; UBC13 polyubiquitin chain formation, TR-FRET; inhibition, % at 20 µM; 330,000 tested, 0.47% active; in the data active means inhibition above about 45%, passing the limit was not always enough
# Target sequence (P61088 whole entry, looked up): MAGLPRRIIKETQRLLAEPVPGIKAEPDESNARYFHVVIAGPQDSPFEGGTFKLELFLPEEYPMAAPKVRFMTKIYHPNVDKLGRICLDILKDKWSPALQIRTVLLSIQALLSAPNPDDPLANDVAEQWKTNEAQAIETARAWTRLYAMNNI
# MEKK2mut PB1 HTS = signal of MEK5 binding to mutant human MEKK2 PB1 domain; bead flow cytometry, Alexa488-MEK5 binding to MEKK2 mutant; percent response, % at 10 µM; 290,000 tested, 0.35% active; AID 1530; in the data active means percent response above about 24%, passing the limit was not always enough
# ATG4B inhibitor = inhibitors of human ATG4B cysteine protease | Q9Y4P1 | ATG4B cleavage of LC3-PLA2, NBD-HPC fluorescence, 1 h | inhibition, % at 8.33 µM | 340,000 tested, 0.51% active | AID 504462; in the data active means inhibition above about 40%
# Target sequence (Q9Y4P1 whole entry, looked up): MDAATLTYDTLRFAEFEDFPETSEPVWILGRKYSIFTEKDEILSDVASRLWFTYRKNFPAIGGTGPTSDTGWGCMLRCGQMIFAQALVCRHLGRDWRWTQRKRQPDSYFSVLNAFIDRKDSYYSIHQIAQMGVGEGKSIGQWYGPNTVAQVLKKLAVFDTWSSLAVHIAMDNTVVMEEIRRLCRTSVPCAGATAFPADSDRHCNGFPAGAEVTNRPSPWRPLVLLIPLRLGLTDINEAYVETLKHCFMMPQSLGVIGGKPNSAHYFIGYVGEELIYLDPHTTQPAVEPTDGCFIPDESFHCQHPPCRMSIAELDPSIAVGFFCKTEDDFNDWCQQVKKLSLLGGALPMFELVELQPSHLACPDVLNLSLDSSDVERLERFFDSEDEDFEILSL
# MEKK3 PB1 HTS = modulators (inhibitors or enhancers) of MEK5 binding to human MEKK3 PB1 domain; 290,000 tested, 1.4% active; AID 1529; Q99759; binding response (% of control), % at 10 µM; bead-based flow cytometry, Alexa488-MEK5 binding to MEKK3; actives lie on both sides; 0 = blocked by unlabeled MEK5, 100 = vehicle;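 active means binding response more than 3 SD above or below the average of its plate-row segment, actives on both sides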;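 further: Alexa488 bead fluorescence after subtracting the streptavidin-only scavenger bead signal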
# PREPL inh = human PREPL enzyme inhibition. Q4J6C6. recombinant PREPL, fluorescence polarization activity-based probe. inhibition, % at 5.96 µM. 320,000 tested, 0.68% active; in the data active means inhibition above about 43%;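 further: 0% = enzyme with DMSO and 100% = wells lacking enzyme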
# MEKK2wt PB1 HTS = raises or lowers MEK5 binding to wildtype human MEKK2 PB1 domain | Q9Y2U5 | bead flow cytometry, Alexa488-MEK5 binding to MEKK2 WT; actives lie on both sides | binding response (% of control), % at 10 µM | 290,000 tested, 1.1% active | AID 1531; in the data active means binding response below about 67% or above about 130%
# Active calls of the source: *; ? = inconclusive; . = no result shown; [ ] = dose if it differs, or a comment.
SMILES,UBC13 inh,MEKK2mut PB1 HTS,ATG4B inhibitor,MEKK3 PB1 HTS,PREPL inh,MEKK2wt PB1 HTS
CC(=O)Nc1ccc(OCC(O)Cn2c3ccccc3c3ccccc32)c(C)c1 (stereo unspecified),18.1,6.0,27.4,119.0,45.0*,114.0
CN(CC(=O)Nc1c(Cl)cccc1Cl)C(=O)c1ccc2ccccc2n1,-5.3,.,-2.5,.,.,.
CCOC(=O)C1CCN(CC(O)COc2ccc(C(C)(C)C)cc2)CC1 (stereo unspecified),15.8,1.0,-9.7,98.0,7.9,104.0
COc1ccc2[nH]c(=O)c(CN(Cc3cccs3)C(=S)Nc3ccccc3)cc2c1,-7.4,-1.0,.,100.0,-2.8,-1.0*
O=C1OCC2OC(O)C(O)C(O)C2OC(=O)c2cc(O)c(O)c(O)c2-c2c(O)c(O)c3oc(=O)c4c(c(O)c(O)c5oc(=O)c2c3c54)-c2c1cc(O)c(O)c2O (stereo unspecified),.,-15.0,.,73.0*[inhibitor],.,66.0*[inhibitor]
CN(C)CCCN(C(=O)c1ccc(C(=O)c2ccccc2)cc1)c1nc2ccc(F)cc2s1,33.4,14.0,6.4,107.0,1.9,174.0*
O=C(OCCNc1ccc(C(F)(F)F)cc1[N+](=O)[O-])c1cc2ccccc2oc1=O,-0.1,8.0,-8.0,101.0,9.2,102.0
OC(CNCCc1ccc(C(F)(F)F)cc1)COc1cccc2ccccc12 (stereo unspecified),32.1,7.0,-9.8,106.0,-32.3,156.0*
N#CCC(=O)Nc1ccc(C(=O)OCC(=O)NNC(=O)c2cccs2)cc1,-1.0,.,-3.8,.,8.1,.
O=C1CCN(CCCc2ccccc2)CCN1[C@H](CO)Cc1ccccc1,7.9,-4.0,4.6,99.0,-5.0,102.0
CC1(C)N=C(N)N=C(N)N1c1ccc(OCCCOc2ccccc2)c(Cl)c1,.,46.0*,5.2,116.0,-22.1,165.0*
Cc1ccc(C(=O)N2CCN(c3ccccn3)CC2)cc1Cl,-11.5,1.0,-3.3,101.0,10.7,104.0
O=C(C[n+]1cc(-c2ccccc2)n2c1CCC2)N1c2ccccc2Sc2ccccc21,8.4,16.0,1.9,103.0,-35.5,124.0
CCN(CC)CCCNc1nc2cc(OC)c(OC)cc2c2nc(-c3cccnc3)nn12,20.2,2.0,-6.9,103.0,12.0,102.0
CCOC(=O)CCCCC(=O)c1[nH]c(=O)[nH]c1CSc1nnc2c3ccccc3n(C(C)C)c2n1,-2.3,0.0,1.4,131.0*,3.8,108.0
O=C(COC(=O)c1cc(S(=O)(=O)N2CCOCC2)ccc1F)Nc1ccc(Cl)cn1,-10.9,.,-27.4,.,11.2,.
CCCCCCCCCCCCCCCC[N+](C)(C)CC,90.7*,.,17.9,.,32.5,.
Cc1cc(SCC(=O)c2ccc3c(c2)OCO3)nc2ccccc12,24.7,39.0,-2.4,113.0,0.2,38.0*
Cc1ccc(Cl)cc1NC(=O)N[C@@H](CC(C)C)C(=O)O,3.0,3.0,-4.6,99.0,-6.0,101.0
CCOC(=O)Oc1ccc2c(=O)c(Oc3cccc(C)c3)coc2c1,9.5,1.0,14.8,99.0,65.3*,105.0
Cc1cc(C)cc(NC(=O)Nc2ccc(-n3ccc(C(F)(F)F)n3)cc2)c1,1.6,-35.0,31.8,71.0,-5.2,97.0
CCC1CCCCN1CCCNC(=O)C1CCCN(c2ncnc3c2nc2n3CCCCC2)C1 (stereo unspecified),34.6,3.0,11.3,96.0,12.7,99.0
Cc1ccc2sc(N(CCN(C)C)C(=O)c3ccc4ccccc4c3)nc2c1C,12.0,18.0,7.2,106.0,1.9,161.0*
Oc1ccc(N=Nc2cccc(Cl)c2)cc1C=Nc1ccc(N2CCOCC2)cc1,.,4.0,12.9,97.0,.,100.0
CC(CC(C)C(=O)N1CCOCCN(C(=O)C(C)CC(C)C(=O)O)CCOCC1)C(=O)O (stereo unspecified),8.4,-10.0,-8.9,78.0,-0.4,80.0
SMILES,UBC13 inh,MEKK2mut PB1 HTS,ATG4B inhibitor,MEKK3 PB1 HTS,PREPL inh,MEKK2wt PB1 HTS
C#CCOCCOCCOCCNc1nc(N2CCN(C(=O)CCCCCCCCCCNC(=O)[C@H]([C@@H](C)CC)n3cc(CCCCCN)nn3)CC2)nc(N2CCN(C(=O)CCCCCCCCCCNC(=O)[C@@H]([C@H](C)CC)n3cc(CCCCCN)nn3)CC2)n1,122.6*,.,.,.,59.4*,.
CCCCNc1nc(Nc2ccc(C)c(Cl)c2)c2cnn(C)c2n1,42.1,14.0,-3.2,104.0,2.6,132.0
Fc1ccc(CNC(=S)NC2CCCCCC2)cc1,0.3,-2.0,44.5*,100.0,7.5,97.0
O=C(Cn1c(COc2ccc(Cl)cc2)nc2ccccc21)NCC(F)(F)F,-6.8,29.0,-5.8,108.0,5.9,118.0
O=C1OC(c2ccccc2)Sc2ccccc21 (stereo unspecified),.,.,47.5*,.,.,.
Brc1csc(C=Nc2ccc3c(c2)OCCOCCOCCOCCO3)c1,-19.6,-4.0,-0.4,88.0,8.2,93.0
CN1CCN(C(=O)c2ccc3c(c2)N(C)C(=O)/C(=C/c2cccc(Cl)c2)S3)CC1,33.0,17.0,-2.1,104.0,20.4,137.0*
CC(C)(C)CC(C)(C)c1ccc(OCC(=O)N/N=C/c2ccc(S(=O)(=O)O)o2)cc1,-12.4,-3.0,12.8,102.0,-23.9,94.0
O=C1NC(=O)/C(=C\c2ccc(N3CCOCC3)o2)N1,-12.5,-11.0,0.5,89.0,-0.9,85.0
Cc1ccc(C#N)c(SCC(=O)Nc2nccs2)n1,5.2,2.0,0.1,105.0,9.5,105.0
CC(C)N1CCC2(CC1)C(C#N)=C(N)NC(S)=C2C#N,1.2,0.0,.,98.0,49.2*,100.0
COc1ccccc1-n1cc(CN2CCN(C3CCCCC3)C(CCO)C2)cn1 (stereo unspecified),1.6,0.0,-14.1,100.0,-3.5,108.0
O=S(=O)(c1ccccc1)c1nnn2c1nc(NC1CCN(Cc3ccccc3)CC1)c1cc(Cl)ccc12,6.1,33.0*,-7.4,106.0,-14.4,138.0*
COc1ccc(C(=O)c2c(-c3ccc(OC)cc3)oc3ccc(-c4cc(OC)c(OC)c(OC)c4)cc23)cc1,?,-4.0,-3.6,101.0,17.4,94.0
O=C(c1cccs1)N1CCN(C(=O)c2cccs2)C1=S,.,.,0.6,.,.,.
Cc1cccc(NC(=S)NCc2ccccc2Cl)c1C,-5.6,2.0,26.7,99.0,13.8,98.0
Fc1ccc(N2CCN(c3ncnc4c3nnn4Cc3ccccc3Cl)CC2)cc1,6.1,-3.0,-2.6,71.0*[inhibitor],-0.4,89.0
OC(COc1ccc(CNCCc2ccc(C(F)(F)F)cc2)cc1)CN1CCCCC1 (stereo unspecified),28.8,2.0,7.7,107.0,25.6,150.0*
Cc1ccc(C(=O)Nc2ccccc2N2CCCCC2)cc1[N+](=O)[O-],9.9,-12.0,37.5,66.0,0.5,67.0
O=C1OC(c2cccs2)=N/C1=C\c1ccc(-c2ccccc2Cl)o1,.,82.0*,23.0,105.0,.,62.0*
CCCn1nc(C(=O)Nc2cc(OCC)c(N3CCOCC3)cc2OCC)c2ccccc2c1=O,.,.,-2.3,.,.,.
O=C(c1ccc(N2CCCC2=O)cc1)N1CCN(c2ccccc2F)CC1,2.6,0.0,3.0,98.0,-0.4,96.0
C[C@H](NC(=O)N1CCn2c1nc1ccccc12)C(=O)NCC1CCCO1 (stereo partly specified),-3.9,3.0,6.0,100.0,3.7,104.0
CC(C)n1cc(/C=N/Nc2ccc(Cl)c(C(=O)O)c2)c2ccccc21,-19.3,0.0,.,106.0,2.5,100.0
Nc1nccnc1C(=O)OCC(=O)NNC(=O)c1ccccc1,13.5,3.0,-5.8,95.0,8.0,97.0
CCOc1ccc(NC(=O)c2ccc(NC(=O)c3ccc(NC(N)=O)cc3)cc2)cc1,-6.0,.,1.2,.,7.0,.
